PostGolgi ctrl = yeast control strain growth, post-Golgi counter-screen. inhibition, % at 10 µM. efflux-deficient yeast background strain, growth absorbance A615, 16 h. 98,000 tested, 5% active
S1P2 blocker = S1P2 (human) receptor antagonism; 97,000 tested, 0.21% active; O95136; cell-based S1P2 antagonist assay, inhibition at 5 uM; inhibition, % at 5 µM; in the data active = inhibition above about 45%;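 note: CRE beta-lactamase reporter cells expressing human S1P2 stimulated with S1P; 0% = agonist at EC80 alone and 100% = agonist plus reference antagonist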
Target sequence (O95136 whole entry, looked up): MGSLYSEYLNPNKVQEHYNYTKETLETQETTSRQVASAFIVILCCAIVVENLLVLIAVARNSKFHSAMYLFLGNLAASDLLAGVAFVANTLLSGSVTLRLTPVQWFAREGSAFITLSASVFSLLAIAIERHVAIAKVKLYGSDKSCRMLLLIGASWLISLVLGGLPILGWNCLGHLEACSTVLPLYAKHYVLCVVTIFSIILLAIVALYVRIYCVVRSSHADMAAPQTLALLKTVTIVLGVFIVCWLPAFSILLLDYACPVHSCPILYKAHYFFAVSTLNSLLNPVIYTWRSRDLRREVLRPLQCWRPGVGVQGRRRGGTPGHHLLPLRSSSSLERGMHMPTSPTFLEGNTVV
GALR2 agonist = activates the human galanin receptor 2 | 140,000 tested, 0.48% active | AID 803 | activation, % (test concentration not listed) | GALR2-expressing cells, agonist activation read-out; in the data active = activation above about 5%, passing the limit was not always enough;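 note: 0% = vehicle buffer wells and 100% = reference agonist at full effect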
GALR2 blocker = GALR2 (human) receptor antagonism. O43603. AID 828. inhibition, % at 4 µM. 140,000 tested, 0.39% active. GALR2-expressing cells, antagonist mode; in the data active = inhibition above about 27%;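 note: cells stimulated with galanin 1-16 at roughly its EC80; 0% = agonist challenge control and 100% = basal control without agonist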
PostGolgi yeast = growth inhibition of a yeast mutant, post-Golgi transport screen; post-Golgi transport phenotypic cell assay; inhibition, % at 10 µM; 98,000 tested, 0.9% active; AID 739;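 note: yeast cells grown in 1536-well plates; yeast grown about 18 h at 30C before absorbance read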
S1P2 ag = activates the human S1P2 receptor. O95136. S1P2-expressing cell line, agonist reporter read-out. activation, % at 4.5 µM. 97,000 tested, 0.46% active; in the data active = activation above about 16%;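 note: 0% = vehicle low control and 100% = maximal reference agonist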
Numbers without * were called inactive; · = not tested or not shown. Shown is part of a subset that was picked to be rich in hits. Cut-off read from the data, not from the text of the source, unless noted: active = inhibition above about 30%; inactive = the rest.

SMILES	PostGolgi ctrl	S1P2 blocker	GALR2 agonist	GALR2 blocker	PostGolgi yeast	S1P2 ag
C=CCC(CC=C)(NC(=O)c1cccc(C)c1)c1ccccc1	·	·	-1	-1	·	·
Cc1ccccc1-c1nn2c(-c3ccccc3)nnc2s1	41*	·	1	11	5	·
Cc1cc(NC(=O)C2CC(=O)N(c3ccccc3)C2)no1 (configuration not stated)	·	·	-3	1	·	·
CN1C(=O)/C(=C\c2ccccc2)Sc2ccc(C(=O)N3CCN(c4ccccn4)CC3)cc21	32*	-12	-2	-6	4	-1
Cc1sc(NC(=O)CSc2nc(N)n(CC(=O)c3ccccc3)n2)c(C#N)c1C	8	-25	1	9	-1	-1
Cn1c2ccccc2c2ncn(CCC3=CCCCC3)c(=O)c21	34*	1	-2	8	-4	-4
COc1ccc(Nc2nc(N)nc(COc3ccc(OC)cc3)n2)cc1	4	21	-3	4	-1	-6
CCCOc1ccc(C(=O)NNC(=S)NC(C)=O)cc1	32*	-13	-2	-3	47*	-3
O=C(c1ccc(F)cc1)N1CCCCC(Sc2nnnn2-c2ccccc2)C1=O (configuration not stated)	45*	5	-3	-7	5	-3
COc1cc2c(cc1OC)-c1cc(NC3CCCC3)nc(=O)n1CC2	5	-35	0	-7	-3	24*
CN(Cc1ccccc1)c1ccc(C(=O)O)cc1[N+](=O)[O-]	·	·	-3	-6	·	·
O=[N+]([O-])c1ccc2nc(-c3ccccc3)[nH]c2c1	·	·	-2	8	·	·
Fc1ccc2c(c1)C(c1ccncc1)=NNC(c1cccnc1)=N2	-3	-7	-2	-4	7	-5
Cc1oc2cc3oc(=O)c4c(c3cc2c1C)CCC4	-8	6	-3	6	-11	-3
CC[C@@H](C)[C@H](NC(=O)OC(C)(C)C)c1nnc(S(=O)(=O)Cc2cc(C)ccc2C)o1	41*	23	1	1	5	-4
C=CCNC(=O)/C(C#N)=C/c1ccc(OS(=O)(=O)c2ccc(C)cc2)c(OC)c1	·	·	0	-2	·	·
FC(F)(F)c1cccc(NC(=S)NCC2COc3ccccc3O2)c1 (configuration not stated)	·	·	0	7	·	·
CC1(C)CC(=O)c2sc(NC(=O)C3CC3)nc2C1	36*	-2	-2	0	5	0
O=C(N/N=C1/C(=O)c2cccc3cccc1c23)c1ccc(Cl)cc1	11	0	-2	-2	37*	-5
CCOC(=O)c1c(Cc2cccc(Cl)c2)c[nH]c1C	·	·	-2	-4	·	·
O=C(Nc1nc2ccccc2s1)C1CC(=O)N(c2ccc(Cl)cc2)C1 (configuration not stated)	40*	-20	-1	-5	14	-3
Clc1ccc(OCc2nc(-c3ccncc3)no2)c(Br)c1	79*	·	0	11	46*	·
CC12CCC(C(=O)NCc3ccc4c(c3)OCO4)(OC1=O)C2(C)C (configuration not stated)	33*	-16	-2	3	10	-3
Cc1cc(C)n(-c2nc(NCCC(C)C)c3c4c(sc3n2)COC(C)(C)C4)n1	33*	-8	-1	0	-5	-2
Cc1ccc(S(=O)(=O)Cn2nnnc2C(CC(C)C)N2CCN(c3ccc(F)cc3)CC2)cc1 (configuration not stated)	-2	-12	-2	3	-2	-2
SMILES	PostGolgi ctrl	S1P2 blocker	GALR2 agonist	GALR2 blocker	PostGolgi yeast	S1P2 ag
O=C(CSCC(=O)OCC(=O)c1ccc(Br)cc1)Nc1cccc2ccccc12	9	0	-2	6	-2	-7
CCOC(=O)C1=C(C)Nc2sc(C(=O)c3ccc(OC)cc3)c(N)c2C1c1ccc(C(=O)OC)cc1 (configuration not stated)	·	·	5.6*	-2	·	·
O=C1/C(=C/c2ccc([N+](=O)[O-])cc2)C=C(c2ccccc2)N1c1ccc(O)cc1	74*	5	-2	-5	92*	-10
COc1cc(OC)nc(Oc2ccccc2C(=O)Oc2cccc(C)c2)n1	18	-11	-4	11	-8	-9
COc1ccc(/C=C2\SC(=S)N(NC(=O)c3csc4c3CCCC4)C2=O)cc1	5	8	-3	-9	37*	-6
O=S(=O)(c1ccc(F)cc1)N1CCC(N2CCN(c3ccccc3)CC2)CC1	·	5	-3	2	·	-3
CCc1ccc(NC(=O)CSc2nnc(SCC(=O)Nc3ccc(CC)cc3)n2N)cc1	-7	21	-2	19	-2	-8
Cc1ccccc1N1C(=O)C(Cl)=C(N2CCN(c3ccccc3)CC2)C1=O	38*	11	-3	-6	-1	-8
CCCCCCN1C2=NCCN2c2ccccc21	5	-5	-2	3	32*	-4
CCN(CC)C(=S)Nc1ccc([N+](=O)[O-])cc1	·	·	0	0	·	·
CCn1c(=O)c2c(nc3n2CCCN3CCc2ccccc2)n(C)c1=O	12	-16	0	-3	3	0
CC(C)CC(=O)NCCCCc1ccccc1	·	·	1	-13	·	·
COc1ccc(N2CCN(CCCNS(=O)(=O)c3ccc4c(c3)oc(=O)n4C)CC2)cc1	32*	-5	-2	-2	-7	-9
CN(CC(=O)Nc1cccc(F)c1)C(=O)CCCc1cccs1	·	·	-1	4	·	·
CCOC(=O)COc1ccc2c(c1)C(=O)CC(C)(c1cccnc1)O2 (configuration not stated)	42*	21	-1	-6	4	-3
COC(=O)c1ccc2c(=O)n(CC3CCCO3)c(SCC(=O)Nc3ccccc3OC)nc2c1 (configuration not stated)	33*	-18	-1	-6	-9	-1
CCOC(=O)c1c(C)nc2c(c1-c1ccccc1)C(=O)c1ccccc1-2	35*	-25	0	1	1	3
CCc1ccccc1NS(=O)(=O)c1ccc2[nH]cc(C(=O)NCC3CCCO3)c(=O)c2c1 (configuration not stated)	41*	5	-3	2	1	-6
C/C(=N/NC(=O)c1ccc(Br)o1)C(C)C	·	·	-2	6	·	·
COc1ccc(NC(=O)C2CCCN2S(=O)(=O)c2cccc3cccnc23)c(OC)c1 (configuration not stated)	95*	7	-1	-7	97*	-5
COc1cc(S(=O)(=O)NC2CCCCC2C)ccc1Cl (configuration not stated)	49*	2	-1	-3	-3	-9
c1ccc(-c2ccc(-n3ccnc3)cc2)cc1	20	-2	-2	10	8	-4
Fc1ccccc1COc1ccc(Br)cc1CNCc1ccncc1	97*	0	-2	-4	99*	0
Cn1c(NCc2ccccc2O)nc2ccccc21	-5	·	-1	14	-5	·
